AmpC no deterg – inhibitors of E. coli AmpC beta-lactamase without detergent. AmpC nitrocefin hydrolysis, absorbance 480 nm, 0.0001% Triton. Potency, µM (titrated, usually from 57.1 µM), inactives show at the highest dose activity change, negative = inhibition, actives largely listed as inhibitors. 0.52% of 330,000 active;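 further: potency means the concentration at half of the fitted maximal effect; plate controls were no compound for no effect and no enzyme for full effect; nearly all actives have a fitted effect of over 20% in size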
Target sequence (P00811 whole entry, looked up): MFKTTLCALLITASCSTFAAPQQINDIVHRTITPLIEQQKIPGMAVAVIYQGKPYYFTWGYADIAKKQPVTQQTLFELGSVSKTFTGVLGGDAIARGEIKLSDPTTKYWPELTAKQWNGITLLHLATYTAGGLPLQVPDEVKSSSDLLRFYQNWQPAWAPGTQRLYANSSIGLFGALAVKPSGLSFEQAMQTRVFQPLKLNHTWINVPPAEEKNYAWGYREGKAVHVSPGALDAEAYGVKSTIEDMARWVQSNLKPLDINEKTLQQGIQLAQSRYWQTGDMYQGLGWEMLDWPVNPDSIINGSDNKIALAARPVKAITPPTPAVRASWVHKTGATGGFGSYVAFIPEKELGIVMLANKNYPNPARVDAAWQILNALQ
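AmpC (5.3 nM in the dispensed reagent) in 20 mM phosphate pH 7.0 with 0.01% (detergent screen) or 0.0001% Triton X-100 was preincubated with compounds for 15 min at room temperature. Nitrocefin was then added from an 800 uM solution, and hydrolysis was followed at 480 nm.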
AmpC inh detg – AmpC beta-lactamase inhibition with detergent present | P00811 | AmpC hydrolysis of nitrocefin, absorbance 480 nm, 0.01% Triton | Potency, µM (titrated, usually from 114 µM), for the others: top-dose activity change, negative = inhibition, most hits filed as inhibitors | 0.041% of 370,000 active | AID 485294;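 further: potency means the concentration at half of the fitted maximal effect; 0% = no-compound wells and -100% = no-enzyme wells; nearly all actives have a fitted effect of over 25% in size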
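20 mM phosphate pH 7.0 + 0.01% (detergent screen) or 0.0001% Triton X-100; 5.3 nM AmpC reagent; cpd preinc 15 min RT; nitrocefin (800 uM stock) to start; A480 q20 s × 4 min; Activity was normalised to no-enzyme and no-compound control wells.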
HCMV inh – blocks human cytomegalovirus replication; HFF cells, HCMV-luciferase reporter, 72 h; active compounds read low; activity change, negative = inhibition, % at 57.5 µM; 4.5% of 410,000 active; AID 1259415; in the data active means activity change below about -60%; inconclusive means no clear call, values can overlap the other calls; inactive means above about -39%
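Two-dose cell screen: HFF monolayers treated with compounds and infected with luciferase-expressing HCMV at 1 PFU/cell, 72 h at 37C, then lysed for luciferase measurement.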
FMDV inh – antivirals against foot and mouth disease virus | FMDV antiviral cell-based qHTS | Potency, µM (doses to about 57.9 µM), for the others: at the highest dose activity change, negative = inhibition, actives largely listed as inhibitors | 1.2% of 410,000 active | AID 1159524; calls by dose curve; tested in HEK293T cells; further: read-out not given here; potency means the concentration at half of the fitted maximal effect; nearly all actives have a fitted effect of over 45% in size
HCV inh – inhibitors of hepatitis C virus infection; Huh7.5.1 HCVcc-Cre infection, luciferase reporter, 44 h; Potency, µM (doses to about 41.8 µM), inactives show at the top dose activity change, negative = inhibition, actives largely listed as inhibitors; 3.4% of 340,000 active; further: potency means the concentration at half of the fitted maximal effect
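Luciferase read-out (15 sec integration) after a 15 min room-temperature substrate step quantifies HCVcc-Cre infection. Cells, 1,000 per well, had compound added 4 h post-plating, then virus at ~0.5 moi, and were cultured 44 h.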
* = called active by the depositor. Compounds with a hit are over-represented: about 7.3% of the library has one in this group of screens. Unless noted, the call rests on the fitted dose curve; in most records, active means well fitted curve in the direction sought with a large enough effect; inconclusive means small, poorly fitted or top-dose-only effect, or another doubt; inactive means no such curve, though single readings can be large; an effect the other way counts as inactive or inconclusive. Unless noted, on the % scale 0 is the no-effect control and ±100 the full control effect.

`CCNc1ncc2nc(-c3cccs3)c(=O)n(C)c2n1` gave FMDV inh 31.8%.
`CN1C(=O)c2cccc(NCCCCCCN3C(=O)c4ccccc4C3=O)c2C1=O` gave AmpC no deterg -6.6%, AmpC inh detg 2.9%, HCMV inh 30.7, FMDV inh 12.6µM* and HCV inh 6.2%.
For CN1CCN(CCCNC(=O)c2ccc3c(Cl)c4c(nc3c2)CCCC4)CC1 the results were AmpC no deterg 142.1%, AmpC inh detg 2.3%, HCMV inh inconclusive, FMDV inh -23.2% and HCV inh 10µM*.
`Cn1cc(CN2CCCC(C(=O)c3ccc(-c4ccccc4)c(F)c3)C2)cn1` (stereo not drawn) gave AmpC no deterg 90.8%, AmpC inh detg 4.7%, HCMV inh -12.9, FMDV inh -24.6% and HCV inh inconclusive.
For CNc1nc(-c2ccc3c(c2)CCN3C(=O)c2ccc(F)cc2)cs1 the results were AmpC no deterg -21.3%, AmpC inh detg -2.1%, HCMV inh -18.7, FMDV inh 2.1% and HCV inh inconclusive.
`Cc1[nH]c2ccccc2c1C(=O)CNc1nccs1` gave AmpC no deterg -14.4%, AmpC inh detg 10.7%, HCMV inh 25.8, FMDV inh -2.7% and HCV inh 22.4µM*.
`C=CCn1c(=N)n(CC(=O)c2ccc(Br)s2)c2ccccc21` gave AmpC no deterg 1.2%, AmpC inh detg -8.3%, HCMV inh -74.1*, FMDV inh -40.9% and HCV inh inconclusive.
`CCOc1ccc(CCNC(=O)CN2C(=O)c3cccnc3Oc3ccc(C)cc32)cc1OCC` gave AmpC no deterg 59.6%, AmpC inh detg -6.5%, HCMV inh 25.7, FMDV inh -12.2% and HCV inh -24.1%.
Screening Cc1cccc(NC(=O)Cn2cc(C(=O)c3ccccc3)c3ccccc32)c1 returned AmpC inh detg 4.1%, HCMV inh -79.6* and FMDV inh -21.4%.
CC(=C/c1ccccc1)/C=N/N1CCN(Cc2ccc(C)cc2)CC1 was read as AmpC no deterg -9.4%, AmpC inh detg 3.2%, HCMV inh 4.1, FMDV inh -27.0% and HCV inh -3.7%.
`Cc1cc(Cl)n2c(nc3ccccc32)c1C#N` gave AmpC no deterg -21.8%, AmpC inh detg 4.5%, HCMV inh -22.5, FMDV inh 7.94µM* and HCV inh inconclusive.
`O=C(N/N=C/c1cccc([N+](=O)[O-])c1)c1cccc2cc[nH]c12` gave AmpC no deterg -30.5%, AmpC inh detg -0.8%, HCMV inh 52.0, FMDV inh -8.2% and HCV inh 1.0%.
`Cc1ccc(CN(C(=O)c2ccccc2F)c2ccccn2)o1` gave AmpC inh detg 8.9%, HCMV inh -3.1 and FMDV inh -2.4%.
For NS(=O)(=O)c1ccc(NC(=O)N2c3ccccc3Sc3ccccc32)cc1 the results were AmpC no deterg 35.5µM*, AmpC inh detg -10.8%, HCMV inh -63.5* and HCV inh -6.0%.
`CCC(C)NC(=O)c1cn(CC)c2ccc(S(=O)(=O)N3CCCCCC3)cc2c1=O` (stereo not drawn) gave AmpC no deterg 69.4%, AmpC inh detg -9.0%, HCMV inh -39.8, FMDV inh -11.7% and HCV inh -2.9%.
`Cc1cccc(CSCc2ccc(C(=O)NC(C)C)o2)c1` gave AmpC no deterg -4.0%, AmpC inh detg -0.5%, HCMV inh 6.6, FMDV inh inconclusive and HCV inh 12.6µM*.
CCOC(=O)C1CCCN(C(c2ccccn2)c2c(C)[nH]c3ccccc23)C1 (stereo not drawn) was read as AmpC no deterg 41.0%, AmpC inh detg 0.7%, HCMV inh -86.7*, FMDV inh 5.4% and HCV inh 22.3%.
Screening Cc1ccc(NC(=O)CSc2nc3c(c(=O)[nH]2)CCC3)c(C)c1 returned AmpC no deterg -24.1%, AmpC inh detg 0.3%, HCMV inh inconclusive, FMDV inh 5.5% and HCV inh -0.5%.
Screening CC1CCN(S(=O)(=O)c2cccc(C(=O)N(Cc3ccccc3)c3ccccn3)c2)CC1 returned AmpC no deterg 30.4%, AmpC inh detg 3.8%, HCMV inh -65.6*, FMDV inh 8.1% and HCV inh -13.4%.
`O=S1(=O)CC(N2CCC(c3ccccc3)CC2)CN1Cc1cn(Cc2ccc(C(F)(F)F)cc2)nn1` (stereo not drawn) gave HCMV inh -34.3.
Screening Oc1ccccc1/C=N/Nc1nc2ccccc2o1 returned AmpC no deterg -39.5%, AmpC inh detg -1.9%, HCMV inh active, FMDV inh 4.8% and HCV inh inconclusive.
Screening CCOc1ccccc1NC(=S)N1CCN(c2nc(-c3ccc(F)cc3)cs2)CC1 returned AmpC no deterg -29.5%, AmpC inh detg 10.1%, HCMV inh -7.2, FMDV inh -21.4% and HCV inh inconclusive.
For Cc1cccc(N(CC(=O)NC2CCCC2)C(=O)c2cc3cc4cccc(C)c4nc3s2)c1C the results were AmpC no deterg -30.3%, AmpC inh detg -5.2%, HCMV inh -35.6, FMDV inh -5.9% and HCV inh inconclusive.
Cc1cc(NC(=O)CSc2n[nH]c(-c3ccc(Cl)cc3Cl)n2)no1 was read as AmpC no deterg -21.6%, AmpC inh detg 4.1%, HCMV inh -26.1, FMDV inh -17.1% and HCV inh inconclusive.
For O=C(CCn1cccn1)N1CCCC(N2CCN(c3cccc(C(F)(F)F)c3)CC2)C1 (stereo not drawn) the results were AmpC no deterg 158.6%, AmpC inh detg -12.3%, HCMV inh -61.9*, FMDV inh -8.0% and HCV inh -23.4%.
`O=c1cc2c(nn1Cc1ccc(Cl)cc1)-c1ccccc1CC2` gave AmpC no deterg 17.7%, AmpC inh detg 8.9%, HCMV inh -16.4, FMDV inh 17.4% and HCV inh -2.3%.
For Cc1c(C(=O)N2CCCCCC2)c(S(=O)(=O)Nc2cccc(C#N)c2)c(C)n1C the results were AmpC inh detg 0.2%, HCMV inh -8.5 and FMDV inh 37.8%.
Cc1ccc(-c2csc(NC(=O)c3ccc4c(=O)n5c(nc4c3)CCCCC5)n2)cc1 was read as AmpC no deterg -18.3%, AmpC inh detg -5.1%, HCMV inh -66.4*, FMDV inh 7.94µM* and HCV inh inconclusive.
CCCCN(CCCC)CCCNC(=O)Cn1cc(C)c(=O)[nH]c1=O was read as HCMV inh -6.3.
For Cc1cc(C)c2c(N)c3ccccc3nc2n1 the results were AmpC no deterg -23.2%, AmpC inh detg -2.4%, HCMV inh -108.4*, FMDV inh -21.4% and HCV inh inconclusive.
O=C(c1ccncc1)N1N=C(c2ccc(Br)cc2)CC1c1ccccc1O (stereo not drawn) was read as AmpC no deterg -18.8%, AmpC inh detg -14.8%, HCMV inh 0.8, FMDV inh inconclusive and HCV inh inconclusive.
Screening CN1C(=O)/C(=C/c2cccn2-c2ccc3ccccc3c2)C(=O)NC1=S returned AmpC no deterg inconclusive, AmpC inh detg -9.9%, HCMV inh -105.0*, FMDV inh 28.2µM* and HCV inh 1.1%.
